Assay [1] is described as follows: Nuclear factor erythroid 2-related factor 2/antioxidant responsive element (Nrf2/ARE) small molecule agonists: luciferase reporter gene qHTS assay in human keratinocytes (AID 1919969). Also: nearly all actives have a fitted effect of over 35% in size. Also: potency is read from the fitted curve at half-maximal effect. A general note: In a reporter assay the amount or activity of a reporter protein is the signal.
Assay [2] addresses KiSS-1 receptor (Homo sapiens) (UniProt Q969F8). As to the kind of experiment: Human kisspeptin (KISS1R) small molecule agonists, calcium flux assay in KISS1R-HEK293 cells (AID 1920064; active = well fitted activation curve with a large enough effect in the repeat runs). An outline of the steps: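 Stable human KISS1R HEK293 line; 18 h plating, 37 C/5% CO2; calcium dye 1 h 37 C; compound pin transfer; kinetic fluorescence Ex/Em 480/540, 3 min.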
On the technique in general: A change in cytosolic calcium serves as a functional read-out for many receptors and channels.

Assay [3] in a line: G protein-coupled receptor (GPCR) small molecule agonists, calcium flux assay: HEK293 wild type cell line counter screen (AID 1920065). An outline of the steps: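 Kinetic fluorescence at Ex/Em 480/540, recorded every second over 3 min, served as the read-out after compound addition. Each compound was tested at 15 concentrations in triplicate on cells pre-loaded with calcium dye for 1 h.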

A short description of assay [4]: p53 small molecule agonists, cell-based qHTS assay with rat liver microsomes (AID 1963578). An outline of the steps:
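Fluorescence from a beta-lactamase reporter under a p53 response element was measured after cells had been incubated 16 h at 37 C with test compound and rat liver microsomes plus NADPH (0.5 mg/mL final each).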
In general terms: qHTS replaces the single test concentration by a dilution series.

A short description of assay [5]: p53 small molecule agonists, cell-based qHTS assay with human liver microsomes: qHTS cell viability counter screen (AID 1963579). Also: nearly all actives have a fitted effect of over 45% in size. Summed up: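 Seed p53RE-bla cells at 4,000 per well; incubate 5 h at 37 C; add compound, human liver microsomes and NADPH; incubate 16 h at 37 C; add CellTiter-Glo; after 30 min at room temperature, read luminescence.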
Assay [6] is described as follows: p53 small molecule agonists, cell-based qHTS assay with rat liver microsomes: qHTS cell viability counter screen (AID 1963580). Also: nearly all actives have a fitted effect of over 45% in size. Also: potency is read from the fitted curve at half-maximal effect. Summed up:
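Viability is assessed in parallel with the p53 reporter read: HCT-116 p53RE-bla cells receive compounds plus rat microsomes and NADPH (0.5 mg/mL final apiece), incubate 16 h at 37 C, and then CellTiter-Glo luminescence is recorded.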

Assay [7] in a line: p53 small molecule agonists, cell-based qHTS assay: qHTS cell viability counter screen (AID 1963581). Also: nearly all actives have a fitted effect of over 45% in size. Summed up:
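HCT-116 p53RE-bla cells, 4,000/well, plated 5 h before compound pin transfer; 16 h at 37 C; bla substrate 2 h RT; then CellTiter-Glo, 30 min RT, luminescence.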

A short description of assay [8]: p53 small molecule agonists, cell-based qHTS assay (AID 1963582; active = well fitted activation curve with a large enough effect in the signal ratio in the repeat runs, not every such curve was filed as active; the % refers to the signal ratio). An outline of the steps: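 Reporter line: p53RE-bla. Pre-incubation 5 h, 37 C, 5% CO2; compound (DMSO, pin tool) 16 h, 37 C; B/G FRET substrate 2 h RT; fluorescence intensity read.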
Assay [9] deals with 5-hydroxytryptamine receptor 2A (Homo sapiens) (UniProt P28223). As to the kind of experiment: 5-hydroxytryptamine receptor 2A (HTR2A) small molecule agonists, cell-based qHTS assay (AID 1963587). Also: nearly all actives have a fitted effect of over 30% in size. Also: potency is read from the fitted curve at half-maximal effect. Summed up:
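CHO cells stably expressing human HTR2A, plated 18 h, loaded with calcium dye 1 h at 37 C. Agonist mode: compounds added and intracellular calcium fluorescence recorded kinetically for 2 min at 1 sec intervals.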

The target of assay [10] is Muscarinic acetylcholine receptor M1 (Homo sapiens) (UniProt P11229). Kind of assay: Cholinergic receptor muscarinic 1 (CHRM1) small molecule antagonists, cell-based qHTS assay (AID 1963588). Also: nearly all actives have a fitted effect of over 40% in size. Also: potency is read from the fitted curve at half-maximal effect. An outline of the steps:
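CHRM1-CHO calcium-flux assay, antagonist mode. Cells were seeded 18 h, dye-loaded 1 h at 37 C and given compound for 5 min at RT, then acetylcholine was added at 50nM. FDSS fluorescence was read 3 min; 15 concentrations, three runs.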

Assay [11] shares this target. Kind of assay: Cholinergic receptor muscarinic 1 (CHRM1) small molecule agonists, cell-based qHTS assay (AID 1963589). Also: nearly all actives have a fitted effect of over 35% in size. An outline of the steps: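 Human M1 in stable CHO line; 18 h plating, 1 h dye load 37 C; cpd added (agonist mode); Ca2+ fluorescence kinetic read, 1 s intervals; 15 conc, 3 runs.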
Assay [12] can be described thus: cAMP Responsive Elements (CRE) small molecule agonists, cell-based qHTS assay (AID 1963590). Summed up:
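HEK 293T CRE-bla, 2,000 cells/well, 18 h preincubation 37 C/5% CO2; cpds (DMSO) pinned, 3 h; LiveBLAzer B/G FRET substrate, 2 h RT.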

Assay [13] is described as follows: cAMP Responsive Elements (CRE) small molecule antagonists, cell-based qHTS assay (AID 1963591; active = well fitted inhibition curve with a large enough effect in the signal ratio in the repeat runs, not every such curve was filed as active; the % refers to the signal ratio). Summed up: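 Beta-lactamase reporter read by FRET substrate (LiveBLAzer B/G) after 2 h at room temperature. CRE-bla HEK293T cells had received compound plus 0.25 uM (final) NKH477 for 3 h at 37 °C.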
The target in assay [14] is Beta-2 adrenergic receptor (Homo sapiens) (UniProt P07550). Kind of assay: Adrenergic beta2 receptor (ADRB2) small molecule antagonists, cell-based qHTS assay (AID 1963592). Also: series mostly up to about 92 µM; nearly all actives have a fitted effect of over 50% in size. Summed up:
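Cells (CHO, stable ADRB2 overexpression) incubated 18-20hr at 37C; compounds added from DMSO; agonist mix (1nM isoproterenol, 100uM IBMX, 25uM Ro-20-1724) added; 0.5hr RT; d2-cAMP and anti-cAMP-cryptate added; 1hr RT; 665/615 nm read.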

The target of assay [15] is D(2) dopamine receptor (Homo sapiens) (UniProt P14416). As to the kind of experiment: Dopamine D2 receptor (DRD2) small molecule antagonists, cell-based qHTS assay (AID 1963595; active = well fitted inhibition curve with a large enough effect in the signal ratio in the repeat runs, with a control signal flat; the % refers to the signal ratio; also: potency is read from the fitted curve at half-maximal effect). An outline of the steps:
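HEK293 cells stably expressing DRD2 were preincubated with 0.1 mM Ro20-1724, then with compound for 10 min at room temperature. Cells were stimulated with 200 nM NKH477 plus 12 nM quinpirole for 30 min, and cAMP was read by HTRF.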

The nature of assay [16]: p53 small molecule agonists, cell-based qHTS assay with human liver microsomes (AID 1963577). An outline of the steps: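 Cells carrying a p53-responsive bla reporter were rested 5 h (37 C, 5% CO2) before compound transfer. Human liver microsomes plus NADPH, 0.5 mg/mL final apiece, supplied metabolism during the 16 h 37 C exposure.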
Assay [17] deals with 5-hydroxytryptamine receptor 2A (Homo sapiens) (UniProt P28223). As to the kind of experiment: 5-hydroxytryptamine receptor 2A (HTR2A) small molecule antagonists, cell-based qHTS assay (AID 1963586). Also: nearly all actives have a fitted effect of over 45% in size. Summed up:
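Antagonist-mode intracellular calcium assay: DOI (4 nM) added after 5 min compound pre-incubation at room temperature to dye-loaded HTR2A-CHO cells. Fluorescence followed for 3 min, sampled every second.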

Assay [18] deals with D(2) dopamine receptor (Homo sapiens) (UniProt P14416). As to the kind of experiment: Dopamine D2 receptor (DRD2) small molecule agonists, cell-based qHTS assay (AID 1963594). Also: nearly all actives have a fitted effect of over 35% in size. Summed up: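 HEK293 cells stably expressing human DRD2, pre-treated with PDE inhibitor Ro20-1724 (0.1 mM final) and compound 10 min at room temperature, then stimulated with NKH477 (200nM […]) for 30 min. cAMP read by HTRF (665/620 nm).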

Assay [19] has as its target Beta-2 adrenergic receptor (Homo sapiens) (UniProt P07550). Kind of assay: Adrenergic beta2 receptor (ADRB2) small molecule agonists, cell-based qHTS assay (AID 1963593).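 Also: CHO cells stably overexpressing human ADRB2.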 An outline of the steps:
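CHO cells stably over-expressing ADRB2 were plated overnight at 37C, then dosed with compounds plus a stimulation mix containing 100uM IBMX and 25uM Ro-20-1724 for 0.5hr at room temperature. cAMP was measured by HTRF competition, 1hr.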

In assay [20] the target is Gonadotropin-releasing hormone receptor (Homo sapiens) (UniProt P30968). As to the kind of experiment: Human gonadotropin-releasing hormone receptor (GnRHR) small molecule agonists, calcium flux assay in GnRHR-HEK293 cells (AID 1920063). Also: nearly all actives have a fitted effect of over 35% in size. An outline of the steps: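 GnRHR-HEK293, 1500 cells/well, 18 h 37 C/5% CO2; Ca dye 1 h 37 C; cpd pinned (DMSO), agonist mode; kinetic FL 480/540, 3 min, 1 s reads; 15 conc, n=3.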

“And” between values parts separate entries of the source, which are not always exact repeats. Equal values may be shown once. Results filed as inconclusive are left out. The source made the active and inactive calls. Unless noted, calls follow the shape of the full dose curve.

Chain of Muscarinic acetylcholine receptor M1 (Homo sapiens) (P11229 whole entry, looked up): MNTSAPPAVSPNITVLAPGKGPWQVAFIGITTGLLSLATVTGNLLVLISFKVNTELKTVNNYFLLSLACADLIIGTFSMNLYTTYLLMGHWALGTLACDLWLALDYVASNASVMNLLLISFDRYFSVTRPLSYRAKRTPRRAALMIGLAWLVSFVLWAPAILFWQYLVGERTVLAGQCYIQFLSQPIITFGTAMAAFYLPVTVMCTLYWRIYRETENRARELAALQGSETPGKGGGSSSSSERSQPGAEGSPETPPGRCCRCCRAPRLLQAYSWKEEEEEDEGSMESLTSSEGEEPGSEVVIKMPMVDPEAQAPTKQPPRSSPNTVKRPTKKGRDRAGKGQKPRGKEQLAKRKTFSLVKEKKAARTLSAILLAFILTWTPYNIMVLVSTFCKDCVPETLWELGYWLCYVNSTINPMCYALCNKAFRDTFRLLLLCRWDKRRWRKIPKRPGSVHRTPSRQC
Chain of Beta-2 adrenergic receptor (Homo sapiens) (P07550 whole entry, looked up): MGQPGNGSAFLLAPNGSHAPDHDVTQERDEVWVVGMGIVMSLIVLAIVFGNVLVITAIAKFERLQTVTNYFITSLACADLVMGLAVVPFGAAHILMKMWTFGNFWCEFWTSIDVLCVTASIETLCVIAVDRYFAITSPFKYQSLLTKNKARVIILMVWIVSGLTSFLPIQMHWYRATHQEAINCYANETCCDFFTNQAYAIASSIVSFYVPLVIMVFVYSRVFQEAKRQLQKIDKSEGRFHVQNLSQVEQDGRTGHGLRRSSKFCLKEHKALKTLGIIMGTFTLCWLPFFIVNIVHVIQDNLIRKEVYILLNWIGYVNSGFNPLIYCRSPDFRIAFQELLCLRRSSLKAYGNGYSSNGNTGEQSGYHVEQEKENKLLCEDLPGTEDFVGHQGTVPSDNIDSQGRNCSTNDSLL
Chain of D(2) dopamine receptor (Homo sapiens) (P14416 whole entry, looked up): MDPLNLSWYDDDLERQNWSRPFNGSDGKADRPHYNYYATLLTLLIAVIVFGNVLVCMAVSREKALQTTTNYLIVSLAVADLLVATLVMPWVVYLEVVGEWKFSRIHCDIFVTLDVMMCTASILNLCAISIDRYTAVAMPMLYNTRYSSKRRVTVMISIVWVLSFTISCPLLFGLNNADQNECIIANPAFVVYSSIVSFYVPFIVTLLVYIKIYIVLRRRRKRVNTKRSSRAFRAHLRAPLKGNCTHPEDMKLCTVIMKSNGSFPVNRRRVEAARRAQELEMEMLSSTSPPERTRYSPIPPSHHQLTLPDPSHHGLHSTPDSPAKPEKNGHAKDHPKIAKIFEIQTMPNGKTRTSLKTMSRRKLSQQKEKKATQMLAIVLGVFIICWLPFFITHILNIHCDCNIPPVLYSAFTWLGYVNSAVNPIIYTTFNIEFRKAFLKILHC
Chain of KiSS-1 receptor (Homo sapiens) (Q969F8 whole entry, looked up): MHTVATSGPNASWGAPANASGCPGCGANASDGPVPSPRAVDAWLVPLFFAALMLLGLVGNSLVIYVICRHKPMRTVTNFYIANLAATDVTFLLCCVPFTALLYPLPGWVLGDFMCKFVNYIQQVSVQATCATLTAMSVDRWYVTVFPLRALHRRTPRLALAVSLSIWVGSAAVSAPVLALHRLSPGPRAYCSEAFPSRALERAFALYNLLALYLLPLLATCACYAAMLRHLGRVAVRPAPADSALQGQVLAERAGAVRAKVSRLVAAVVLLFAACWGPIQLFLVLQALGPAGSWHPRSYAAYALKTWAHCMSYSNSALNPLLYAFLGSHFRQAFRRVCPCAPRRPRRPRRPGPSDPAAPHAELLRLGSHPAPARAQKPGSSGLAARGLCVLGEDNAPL
Chain of 5-hydroxytryptamine receptor 2A (Homo sapiens) (P28223 whole entry, looked up): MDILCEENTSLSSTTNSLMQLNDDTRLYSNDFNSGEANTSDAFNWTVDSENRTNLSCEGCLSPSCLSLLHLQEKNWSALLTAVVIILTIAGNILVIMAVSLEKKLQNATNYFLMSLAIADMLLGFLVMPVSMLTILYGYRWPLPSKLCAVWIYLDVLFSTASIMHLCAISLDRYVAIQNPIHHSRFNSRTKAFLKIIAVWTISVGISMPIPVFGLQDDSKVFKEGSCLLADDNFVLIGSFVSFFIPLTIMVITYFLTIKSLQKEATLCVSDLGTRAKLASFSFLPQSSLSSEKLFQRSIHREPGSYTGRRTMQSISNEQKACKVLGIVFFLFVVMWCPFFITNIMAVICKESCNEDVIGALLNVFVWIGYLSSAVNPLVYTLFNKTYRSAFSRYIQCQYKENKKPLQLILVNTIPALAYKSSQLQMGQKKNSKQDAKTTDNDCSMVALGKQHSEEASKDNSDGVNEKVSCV
Chain of Gonadotropin-releasing hormone receptor (Homo sapiens) (P30968 whole entry, looked up): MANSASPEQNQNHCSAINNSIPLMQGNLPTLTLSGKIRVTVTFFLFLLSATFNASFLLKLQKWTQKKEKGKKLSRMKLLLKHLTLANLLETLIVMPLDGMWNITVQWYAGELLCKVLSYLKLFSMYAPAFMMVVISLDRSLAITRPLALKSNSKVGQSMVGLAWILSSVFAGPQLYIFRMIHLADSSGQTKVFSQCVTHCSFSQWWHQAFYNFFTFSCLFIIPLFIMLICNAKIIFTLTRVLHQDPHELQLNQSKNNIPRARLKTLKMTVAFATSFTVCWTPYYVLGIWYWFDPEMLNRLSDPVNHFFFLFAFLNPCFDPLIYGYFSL

As to `CC(C)(C)c1cc(O)ccc1O`, the Potency in assay [1] was 24.3 µM (active) and 30.6 µM (active). The Potency result in assay [2], in assay [3], in assay [4], in assay [5], in assay [6] and in assay [7] was “inactive” throughout. The Potency result in assay [8], in assay [9], in assay [10], in assay [11], in [12] and in [13] was “inactive” in each case. Besides, the Potency result in assay [14] and in assay [15] was “inactive” throughout.

Turning to `CCCCC(O)(Cn1cncn1)c1ccc(Cl)cc1Cl` (stereo not given), the Potency result in assay [1], in assay [2], in assay [3], in assay [16], in [4] and in assay [5] was “inactive” in each case. In addition, the Potency entry in assay [7], in assay [17], in assay [11] and in assay [18] was “inactive” each time.

In the case of `O=C(O)C(Br)CBr` (stereo not given), the Potency result in assay [1], in assay [2], in assay [3], in assay [16], in assay [4] and in assay [6] was “inactive” each time. Also, the Potency entry in [7], in assay [8], in assay [17], in assay [10], in [11] and in assay [12] was “inactive” throughout. The Potency result in assay [14], in assay [19], in assay [18] and in assay [15] was “inactive” in each case.

In the case of `CCCCCCCCCC[N+](C)(C)CCCCCCCCCC`, the Potency entry in assay [1], in [2], in assay [3], in [16], in assay [4] and in [17] was “inactive” throughout. Further, the Potency result in assay [11] is “inactive”. Moreover, the Potency in assay [6] is 45.8 µM (active); in assay [10], 10.6 µM (active); in [15], 27.3 µM (active).

As for `CC1(C)CC/C(=C/c2ccc(Cl)cc2)C1(O)Cn1cncn1` (stereo not given), the Potency in assay [1] was 43 µM (active). The Potency result in [20], in assay [3], in [16], in [4], in [5] and in assay [6] was “inactive” throughout. The Potency result in [10] and in assay [15] was “inactive” in each case.

As for `BrC(Br)C(Br)(Br)Br`, the Potency result in assay [1], in [2], in [16], in assay [4], in assay [5] and in assay [6] was “inactive” in each case. Moreover, the Potency result in assay [7], in [17], in [10], in [14], in assay [18] and in [15] was “inactive” each time. Besides, the Potency in [9] was 55.3 µM (active).

Take `Cc1c(F)c(F)c(COC(=O)C2C(/C=C(\Cl)C(F)(F)F)C2(C)C)c(F)c1F` (stereo not given): the Potency in [1] is 30.6 µM (active). Moreover, the Potency entry in [20], in assay [2], in assay [4], in assay [5], in [6] and in assay [7] was “inactive” in each case. Moreover, the Potency entry in assay [17], in assay [9], in assay [10], in [11], in assay [13] and in assay [15] was “inactive” throughout.

Turning to `COc1nn(C(=O)NS(=O)(=O)c2ccccc2OC(F)(F)F)c(=O)n1C`, the Potency entry in assay [1], in assay [2], in assay [5], in [6], in [7] and in [17] was “inactive” in each case. Further, the Potency result in assay [10], in assay [12], in [13], in assay [14], in assay [19] and in assay [18] was “inactive” each time. Further, the Potency result in assay [15] was “inactive”.

On to `CC(=O)c1cc(C(C)(C)C)cc2c1CCC2(C)C`, for which the Potency result in assay [1], in assay [2], in assay [3], in assay [5], in assay [6] and in assay [7] was “inactive” in each case. In addition, the Potency entry in assay [17], in [9], in assay [10], in assay [11], in assay [12] and in assay [13] was “inactive” each time. Besides, the Potency entry in assay [14], in assay [19] and in [18] was “inactive” throughout.

For the compound `O=c1ssc(Cl)c1Cl`, the Potency in assay [1] was 24.3 µM (active). Besides, the Potency result in [2], in assay [3], in assay [4], in assay [5], in assay [6] and in assay [7] was “inactive” in each case. For the same compound, the Potency entry in [8], in [17], in [9], in assay [10], in assay [11] and in assay [12] was “inactive” in each case. Also, the Potency result in assay [13], in assay [19] and in assay [15] was “inactive” throughout.

The record behind these values is PubChem BioAssay (Tox21).
